Data as given in the supplement of paper PMC10338343.
± gives the standard deviation. In all, about 8,200 sequences were measured (“pre-steady-state target cleavage rate”: median about 0.024, highest 2% from about 1.3 on). For the sample, the highest values were picked, then their nearest neighbours and some sequences at random.

Tested on: MIWI (PIWIL1) piRISC loaded with L1MC piRNA (30 nt)
Assay: pre-steady-state target cleavage rate (min^-1); MIWI and MILI are mouse PIWI proteins and EfPiwi is from a freshwater sponge; tags in brackets are library labels; higher = faster piRNA-guided slicing of the target
Details: guide: L1MC piRNA 5'p-UAACUAAAUACUAUGCAAGCUGUAGGUCCU
In short: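 Cleave-'n-Seq reactions paired 0.1 nM transcribed, DNA-blocked target RNA library with 1 nM active affinity-purified piRISC holding one synthetic guide, plus or minus 500 nM GTSF1 partner protein, in HEPES–potassium acetate buffer at 33 °C for 0–8 or 0–960 min. After sequencing of uncleaved targets and normalisation to depth and weakly complementary targets, the pre-steady-state cleavage rate was taken from a burst-and-steady-state fit. Three trials were pooled, and k3 was capped at 0.0001 min^-1.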

[1] = auxiliary factor: 500 nM mouse GTSF1
[2] = auxiliary factor: none (no GTSF1)

Row | Sequence | pre-steady-state target cleavage rate [1] | pre-steady-state target cleavage rate [2]
1 | UCGACCUACAGCUUGCAUAGUAUUAAGAUA | 0.248 ± 0.029 | 0.00627 ± 0.0027
2 | UCCUGGAAGAGCUUGCAUAGUAUUUUGUUA | 0.704 ± 0.076 | 0.0231 ± 0.0062
3 | UCCUCACUACAGCUUGCAUAGUAUUUAGUUA | 0.676 ± 0.03 | 0.0551 ± 0.0082
4 | UCCAGGAACAGCUUGCAUAGUAUUUAGUAA | 0.57 ± 0.047 | 0.0391 ± 0.0081
5 | UGGGACCUACAGCUUGCAUAGUAUUUAGUUA | 1.11 ± 0.1 | 0.134 ± 0.033
6 | AGGACCUACUGCUUGCAAAGUAUUUAGUUA | 1.11 ± 0.057 | 0.0455 ± 0.0095
7 | UCGACCCACAGCUUGCAUAGUAUUUAGUUA | 1.19 ± 0.044 | 0.0644 ± 0.011
8 | UCGACCAACAGCUUGCAUUGUAUUUAGUUA | 0.973 ± 0.028 | 0.0383 ± 0.008
9 | AGGACCUACAGCUUGCAUAGUAAAAAGUUA | 0.489 ± 0.058 | 0.00574 ± 0.0034
10 | UCCUCCUACAGCUUGCAUGUAUUUAGUUA | 0.428 ± 0.051 | 0.00445 ± 0.0018
11 | UCGUCCUACAGCUUGCAUAGUAUUUAGAAA | 0.469 ± 0.042 | 0.00751 ± 0.0029
12 | UGGUCCUUCAGCUUGCAUAGUAUUUAGUUA | 1.22 ± 0.059 | 0.0643 ± 0.011
13 | UGGACCUACAGCUUGCAUAUAUUUAGUUA | 0.429 ± 0.067 | 0.00298 ± 0.0022
14 | UCCUCCUACAGCUCGCAUAGUAUUUAGUUA | 1.31 ± 0.051 | 0.0488 ± 0.0093
15 | UCCUGGUACAGCUUGCAUAGUAAAUUCAAA | 0.00975 ± 0.0053 | 
16 | UCCUGGAACAGCUAGCAUAGUAUUUAGUUA | 0.836 ± 0.027 | 0.022 ± 0.0049
17 | UCCUGGAUCAGCCUGCAUAGUAUUUAGUUA | 1.02 ± 0.045 | 0.0431 ± 0.008
18 | UCGACCUACAGCUACCAUAGUAUUUAGUAA | 0.355 ± 0.037 | 
19 | UCCUCGUACAGCUUGCAUAGUAAUUAGUUA | 0.952 ± 0.032 | 0.029 ± 0.007
20 | UCCUGGUACAGCUUGCAUAGUAUUUAGUCUA | 0.0829 ± 0.026 | 0.00718 ± 0.0028
21 | UCGACGUUCAGCUUGCAUAGUAUUUAGUUA | 1.3 ± 0.036 | 0.0748 ± 0.015
22 | UCGACCUACAGCUUCCAUAGUAAUUAGUUA | 0.0526 ± 0.017 | 
23 | UCCUGGAACAGCUUGCAUAAGUAUUUAGUUA | 0.00489 ± 0.0033 | 
24 | AGGACCUACAGCUUGCAUAGUAUUUUGUUA | 0.949 ± 0.064 | 0.0718 ± 0.016
25 | UCGAGCUACAGCUUGCAUAGUAUUUAGUUA | 1.41 ± 0.062 | 0.0832 ± 0.014
26 | UCCUGGAUCAGCUUGCUUAGUUUUUAGUUA | 0.0882 ± 0.01 | 0.0125 ± 0.0034
27 | AGGACCUACAGCUUGGAUAGUAUUUAGAUA | 0.527 ± 0.057 | 0.0218 ± 0.0053

Row | Sequence | pre-steady-state target cleavage rate [1] | pre-steady-state target cleavage rate [2]
28 | UCGUCCUACAGCUUGCAUAGUAUUUAGUUA | 1.42 ± 0.041 | 0.0638 ± 0.0093
29 | UCGAGGUACAGCUUGCAUAGUAUUUAGUUA | 1.04 ± 0.066 | 0.0604 ± 0.0095
30 | UCCUGGAUCAGCUUGCAUAGUAUUAAGAUA | 0.265 ± 0.05 | 0.00645 ± 0.0033
31 | AGGACCUACAUCUUGCAUAGUAUUUAGUUA | 1.39 ± 0.036 | 0.0767 ± 0.012
32 | AGGACCUACAGCUACGAUAGUAUUUAGUAA | 0.153 ± 0.045 | 
33 | UCCACCUACAGCUUGCAUAGUAUAAUCAAA | 0.327 ± 0.056 | 
34 | UCCUGGAACAGCUUGGAUAGUAUUUACUUA | 0.0518 ± 0.0087 | 0.0182 ± 0.0036
35 | UCCUGGUACAGCUUGCAUAGUUUAUAGUUA | 0.0594 ± 0.017 | 0.0135 ± 0.004
36 | UCCUGGAUGAGCUUGCAUAGUUUUAAGUUA | 0.0288 ± 0.0084 | 0.00673 ± 0.0032
37 | UCGACCUACAGCUUGCUUAGUAUUUAGUUA | 1.66 ± 0.074 | 0.0474 ± 0.01
38 | UGGACCUACAGCUUCGCAUAGUAUUUAGUUA | 1.43 ± 0.1 | 0.0229 ± 0.0062
39 | UCCUCCUACAGCAUGCAUAGUAUAUAGUUA | 0.786 ± 0.042 | 0.00795 ± 0.0022
40 | AGGACCUACAGCAUGCAUAGUAUUUACAAA | 0.526 ± 0.066 | 0.00349 ± 0.0032
41 | UCCACCUACAGCUUGCAUAGUAUCUUAGUUA | 0.709 ± 0.057 | 0.0225 ± 0.005
42 | AGGACCUACAGCUUAGCAUAGUAUUUAGUUA | 1.37 ± 0.052 | 0.0387 ± 0.011
43 | UCCUCCUACAGCUUGCAAAGUAUUUACAAA | 0.267 ± 0.036 | 0.00344 ± 0.0031
44 | UCCUGGAACAGCUUGCAAAGUAAUUAGUUA | 0.545 ± 0.038 | 0.0139 ± 0.0055
45 | UCCUGCUACAGCUUGCAUACAAUUUAGUAA | 0.0165 ± 0.008 | 
46 | AGGACCUACAGCUUGCAUAGAUUUUAGAAA | 0.247 ± 0.071 | 
47 | AGGACCUACAGCUUGCUAGUAUUUAGUUA | 0.179 ± 0.041 | 0.00501 ± 0.0024
48 | UGGACCUACAGCUUGCAUAGUAUUUACUUA | 0.24 ± 0.021 | 0.0361 ± 0.0058
49 | AGGUCGUACAGCUUGCAUAGUAUUUAGUUA | 1.44 ± 0.065 | 0.0817 ± 0.012
50 | UCCACCUACAGCUUGCAUAGUUUUUAGAUA | 0.16 ± 0.029 | 0.0077 ± 0.0023
51 | UCGACCUUCAGCUUCCAUAGUAUUUAGUUA | 0.0473 ± 0.011 | 0.00293 ± 0.0014
52 | UCCUCCUACAGCUUGUAUAGUAUUUAGUUA | 1.38 ± 0.042 | 0.0427 ± 0.008
53 | UCGACCAACAGCUUGCAAAGUAUUUAGUUA | 1.29 ± 0.043 | 0.0448 ± 0.01
54 | UCCACCUACUCGUUGCAUAGUAUUUAGUAA | 0.406 ± 0.031 | 0.00745 ± 0.0019

Row | Sequence | pre-steady-state target cleavage rate [1] | pre-steady-state target cleavage rate [2]
55 | UCCUGGAUGUGCAUGCAUUGUAUUUAGUUA | 0.00495 ± 0.0033 | 
56 | AGGACCUACAGCUUGCAUAGUAUUUAGUGA | 1.01 ± 0.085 | 0.0934 ± 0.018
57 | UCAACCUACAGCUUGCAUAGUAUUUAGUUA | 1.43 ± 0.04 | 0.0646 ± 0.011
58 | UCCUGGAUGUCCUUGCAUAGUAUUUAGCUUA | 0.0471 ± 0.0091 | 0.00476 ± 0.0022
59 | UCGAACUACAGCUUGCAUAGUAUUUAGUUA | 1.39 ± 0.049 | 0.0698 ± 0.011
60 | UCCUGCUUCAGCAUGCAUAGUAUUUAGUUA | 1.32 ± 0.078 | 0.0171 ± 0.0036
61 | UCGACCUACAGCUUAGCAUAGUAUUUAGUUA | 1.59 ± 0.058 | 0.0251 ± 0.0054
62 | UCCACCUACUGCUUGCAUAGUAUUUAGAUA | 0.253 ± 0.043 | 0.0104 ± 0.0021
63 | UGGAGCUAGAGCUUGCAUAGUAUUUAGUUA | 0.707 ± 0.048 | 0.0402 ± 0.0068
64 | UCCUGCUACUGCUUGCAUAGUAUAUAGUUA | 0.226 ± 0.024 | 0.0142 ± 0.0034
65 | UGGACCUACAGCUUGCAUAGUAUAUUAGUUA | 1.33 ± 0.079 | 0.0409 ± 0.0089
66 | UGGACCUACAGCUUGCUUAGUAUAUAGUUA | 0.842 ± 0.063 | 0.0175 ± 0.0052
67 | UCCUGCUACAGGUUGCAUAGUAUUUAGUUA | 1.03 ± 0.037 | 0.0257 ± 0.0052
68 | UCGCACCUACAGCUUGCAUAGUAUUUAGUUA | 1.06 ± 0.13 | 0.0648 ± 0.015
69 | UCCUGGAUGAGCUUGCAUAGUAUUUUCUAA | 0.222 ± 0.052 | 
70 | AGGUGGUACAGCUUGCAUAGUAUUUAGUAA | 0.645 ± 0.065 | 0.04 ± 0.0068
71 | AGCACCUACAGCUUGGAUAGUAUUUAGUUA | 0.99 ± 0.049 | 0.0433 ± 0.0065
72 | UCCACCUACAGCUUGCUAUGUAUUUAGAAA | 0.00878 ± 0.0045 | 
73 | AGGUCCAACAGCUUGCAUAGUAUUUAGUUA | 1.5 ± 0.04 | 0.0907 ± 0.014
74 | UCCACGUACAGCUUGGAUAGUAUUUAGUUA | 1.14 ± 0.065 | 0.0509 ± 0.0081
75 | UCCACCUACAGCUUGCAUAGUAUUUUCUAA | 0.361 ± 0.048 | 
76 | UCCUGGACCAGCUUGCAUAGUAUUUAGUUA | 0.915 ± 0.048 | 0.0367 ± 0.0074
77 | UCCUGGAUGUGCUUGCAUACUAUUUAGUUA | 0.0877 ± 0.01 | 0.0191 ± 0.0037
78 | UGGACCUACAGGUUGCAAAGUAUUUAGUUA | 1.33 ± 0.082 | 0.02 ± 0.0043
79 | UCGGACCUACAGCUUGCAUAGUAUUUAGUUA | 1.37 ± 0.097 | 0.0616 ± 0.01
